The results in this text go back to PubChem BioAssay (Tox21).

Several values for one entry are separate records, joined by “and”; a condition that tells them apart may be missing. Equal values may be shown once. A structure can be active in one record and inactive in another. Activity calls are given as the source filed them. Entries that show only a call come without a potency. The call rests on the fitted dose curve; in most records, active means well fitted curve in the direction sought with a large enough effect in the signal ratio in the repeat runs (not every such curve was filed as active); inconclusive means weak or mixed curves, or effect the other way; inactive means no such curve, though single readings can be large or run the other way; the % refers to the signal ratio.
Potency means the concentration at half of the fitted maximal effect.

The test deals with Estrogen receptor (Homo sapiens) (UniProt P03372). In words: qHTS assay to identify small molecule antagonists of the estrogen receptor alpha (ER-alpha) signaling pathway (AID 743069). As to conditions: HEK293 ER-alpha-UAS-bla, beta-lactamase ratio, antagonist mode; series mostly up to 69.4 µM. The source says: National Center for Advancing Translational Sciences [NCATS]
Chain of Estrogen receptor (Homo sapiens) (P03372 whole entry, looked up): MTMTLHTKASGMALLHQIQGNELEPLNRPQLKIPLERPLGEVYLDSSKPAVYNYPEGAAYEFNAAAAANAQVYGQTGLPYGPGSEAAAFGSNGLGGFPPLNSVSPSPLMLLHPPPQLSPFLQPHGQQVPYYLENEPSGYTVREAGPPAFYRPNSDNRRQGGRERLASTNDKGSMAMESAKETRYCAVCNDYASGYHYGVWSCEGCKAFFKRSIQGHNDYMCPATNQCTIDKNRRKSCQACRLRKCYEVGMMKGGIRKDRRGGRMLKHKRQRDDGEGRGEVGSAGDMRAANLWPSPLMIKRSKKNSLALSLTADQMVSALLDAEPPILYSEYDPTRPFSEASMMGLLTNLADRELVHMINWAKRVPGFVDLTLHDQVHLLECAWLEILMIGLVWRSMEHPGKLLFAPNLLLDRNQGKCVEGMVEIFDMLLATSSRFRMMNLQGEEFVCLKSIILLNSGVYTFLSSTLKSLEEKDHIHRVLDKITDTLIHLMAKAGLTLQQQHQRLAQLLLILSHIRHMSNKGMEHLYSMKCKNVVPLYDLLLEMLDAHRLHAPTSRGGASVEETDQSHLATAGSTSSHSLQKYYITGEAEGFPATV
NIH Chemical Genomics Center [NCGC]
U.S. Environmental Protection Agency [EPA]
National Institutes of Environmental Health Sciences [NIEHS]
National Toxicology Program [NTP]
U.S. Food and Drug Administration [FDA]
Estrogen receptor (ER), a nuclear hormone receptor, plays an important role in development, metabolic homeostasis and reproduction. Two subtypes of ER, ER-alpha and ER-beta have similar expression patterns with some uniqueness in both types. Endocrine disrupting chemicals (EDCs) and their interactions with steroid hormone receptors like ER causes disruption of normal endocrine function. To identify the compounds that inhibit ER signaling, an ER-alpha-UAS-bla GripTiteTM cell line (Invitrogen, Carlsbad, CA, USA) containing a beta-lactamase reporter gene under the control of an Upstream Activator Sequence (UAS) stably integrated into HEK293 cells was used to screen the Tox21 10K compound library.
Tox21 Assay Protocol Summary:
ER-alpha-bla cells were cultured in assay medium containing 2% charcoal stripped FBS overnight in the culture flasks before the assay was performed. The cells were dispensed at 5,000 cells/5 uL of assay medium per well into black wall/clear-bottom 1536-well plates using a Multidrop Combi (ThermoFisher Scientific, Waltham, MA) dispenser. After the assay plates were incubated at a 37C and 5% CO2 for 4 hr, 23 nL of compounds dissolved in DMSO, positive controls or DMSO only was transferred to the assay plate by a Pintool station (Kalypsys, San Diego, CA), followed by addition of 1 uL of 17beta-estradiol in assay medium using a Flying Reagent Dispenser (Aurora Discovery, San Diego, CA). The plates were incubated at 37C and 5% CO2 for 18 hr. Then 1 uL of LiveBLAzerTM B/G FRET substrate was added using a Flying Reagent Dispenser, the plates were incubated at room temperature for 2 hours, and fluorescence intensity was measured by an Envision plate reader (PerkinElmer, Shelton, CT).
In the case of `Nc1ccncc1`, the Potency result is “inactive”.

With `c1ccc(-c2cccc(-c3ccccc3)c2)cc1`, the Potency entry was “inactive”.

For the compound `N#Cc1cc(Br)c(O)c(Br)c1`, the Potency entry is “inactive”.

Take `O=[N+]([O-])c1ccc(O)c([N+](=O)[O-])c1`: the Potency result was “inactive”.

As for `CCCCC(CC)COC(=O)Cl` (stereo not given), the Potency entry is “inactive”.

`CC(C)=CC1C(C(=O)OCc2coc(Cc3ccccc3)c2)C1(C)C` (stereo not given): the Potency entry is “inactive”.

For `CCC(C)c1cc([N+](=O)[O-])cc([N+](=O)[O-])c1O` (stereo not given), the Potency entry is “inactive and 6.92 µM [inhibitor] (active)”.

Take `CNC(=O)N(C)c1nnc(C(C)(C)C)s1`: the Potency entry was “inactive”.

As to `O=[N+]([O-])c1c(Cl)c(Cl)c(Cl)c(Cl)c1Cl`, the Potency entry is “inactive”.

As for `CCN(CC)C(=O)/C(Cl)=C(\C)OP(=O)(OC)OC`, the Potency entry was “inactive”.

Regarding `O=P(O)(O)CCCl`, the Potency result is “inactive”.

On to `COc1ccc(C=O)cc1`, for which the Potency result was “inactive”.

In the case of `CCCCCCOC(=O)c1ccccc1C(=O)OCCCCCC`, the Potency result was “inactive”.

On to `Nc1cccnc1`, for which the Potency result was “inactive”.

For `O=P(Oc1ccccc1)(Oc1ccccc1)Oc1ccccc1`, the Potency result is “inactive”.

Regarding `CCN(CC)C(=O)SCc1ccc(Cl)cc1`, the Potency entry is “inactive”.

For the compound `COP(=O)(OC)OC`, the Potency result was “inactive”.

Take `Clc1nc(Cl)nc(Cl)n1`: the Potency result was “inactive”.

Take `CCCCOCCOP(=O)(OCCOCCCC)OCCOCCCC`: the Potency result was “inactive”.

Turning to `CCCCN(CCCC)N=O`, the Potency entry is “inactive”.

Regarding `CCC(C)(c1ccc(O)cc1)c1ccc(O)cc1`, the Potency is 616 nM [inconclusive] (active) and 309 nM [inconclusive] (active).

As to `CC(C)C(=O)OCC(C)(C)C(OC(=O)C(C)C)C(C)C` (stereo not given), the Potency entry is “inactive”.

Turning to `c1nc[nH]n1`, the Potency result was “inactive”.

Turning to `CCN(N=O)C(N)=O`, the Potency entry is “inactive”.

As to `CCCCCCCCC(=O)NCc1ccc(O)c(OC)c1`, the Potency entry was “inactive”.

On to `NC(=S)Nc1ccccc1`, for which the Potency entry was “inactive”.

For the compound `CCCCCCCCOC(=O)c1ccccc1C(=O)OCCCCCCCC`, the Potency result was “inactive”.

As to `COC(=O)c1sccc1S(=O)(=O)NC(=O)Nc1nc(C)nc(OC)n1`, the Potency entry is “inactive”.

Consider `COP(=S)(OC)Oc1ccc([N+](=O)[O-])cc1`, for which the Potency result was “inactive”.

In the case of `O=S(=O)(Oc1ccc(Cl)cc1)c1ccc(Cl)cc1`, the Potency result is “inactive”.

As to `Nn1cnnc1`, the Potency entry is “inactive”.

As to `O=[N+]([O-])c1cccc2ccccc12`, the Potency result was “inactive”.

For the compound `C=C(C)C(=O)OCC1CO1` (stereo not given), the Potency result was “inactive”.

Turning to `CC(C)c1ccc(CO)cc1`, the Potency result is “inactive”.

`NCc1cccnc1`: the Potency entry was “inactive”.

Regarding `Cc1c(COC(=O)[C@@H]2[C@H](/C=C(\Cl)C(F)(F)F)C2(C)C)cccc1-c1ccccc1`, the Potency entry is “inactive”.

As to `OCC(O)CO`, the Potency result is “inactive”.

For the compound `CC(C)NC(C)C`, the Potency entry is “inactive”.

`CCCCCCCCCCCOC(=O)c1ccccc1C(=O)OCCCCCCCCCCC`: the Potency entry is “inactive”.

For `Nc1ccc(-c2ccccc2)cc1`, the Potency result was “inactive”.
